Assay results taken from the supplement of paper PMC8728848.
The sample as a whole holds a higher share of the strongest signals than the screen did.

system: Fuc(a1-2)Gal(b1-3)GalNAc(b1-3)Gal(a1-4)Gal(b1-4)Glc; test: glycan array binding signal (z-score within array); higher = stronger binding; settings: glycan notation: IUPAC condensed, linker removed
In short: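 The Consortium for Functional Glycomics database supplied 3228 glycan arrays, of which those lacking an available protein sequence were dropped. The binding signal, a within-array Z-score, was averaged across arrays of the same protein sequence and across linkers. Negative scores can be read as non-binding.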

Sequence of Aggrecan (Rattus norvegicus), NP_071526 (chain, as listed by the source): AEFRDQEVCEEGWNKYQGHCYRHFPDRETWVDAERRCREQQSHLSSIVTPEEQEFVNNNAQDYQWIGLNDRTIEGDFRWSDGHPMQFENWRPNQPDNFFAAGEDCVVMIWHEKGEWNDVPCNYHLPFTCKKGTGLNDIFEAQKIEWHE
Sequence of C3b (Homo sapiens), P01024 (P01024 23-667): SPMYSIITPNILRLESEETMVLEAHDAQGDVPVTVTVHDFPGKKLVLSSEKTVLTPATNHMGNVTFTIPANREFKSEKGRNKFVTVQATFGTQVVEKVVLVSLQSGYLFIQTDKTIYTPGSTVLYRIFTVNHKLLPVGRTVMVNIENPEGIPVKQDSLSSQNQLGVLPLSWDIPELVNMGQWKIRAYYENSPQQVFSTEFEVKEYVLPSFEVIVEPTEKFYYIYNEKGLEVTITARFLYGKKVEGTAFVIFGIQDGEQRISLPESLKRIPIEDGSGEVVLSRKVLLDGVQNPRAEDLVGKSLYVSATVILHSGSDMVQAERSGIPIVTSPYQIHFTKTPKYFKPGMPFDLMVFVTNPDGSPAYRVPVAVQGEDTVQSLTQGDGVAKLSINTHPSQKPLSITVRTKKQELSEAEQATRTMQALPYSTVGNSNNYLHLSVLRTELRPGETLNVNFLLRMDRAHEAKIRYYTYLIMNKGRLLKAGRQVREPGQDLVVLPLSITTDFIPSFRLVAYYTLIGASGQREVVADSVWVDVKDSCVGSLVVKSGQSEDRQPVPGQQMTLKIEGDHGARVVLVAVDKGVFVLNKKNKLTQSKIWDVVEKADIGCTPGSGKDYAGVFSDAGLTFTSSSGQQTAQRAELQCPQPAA
Sequence of PILRb (Mus musculus), Q2YSF2 (Q2YSF2 entry or part of it): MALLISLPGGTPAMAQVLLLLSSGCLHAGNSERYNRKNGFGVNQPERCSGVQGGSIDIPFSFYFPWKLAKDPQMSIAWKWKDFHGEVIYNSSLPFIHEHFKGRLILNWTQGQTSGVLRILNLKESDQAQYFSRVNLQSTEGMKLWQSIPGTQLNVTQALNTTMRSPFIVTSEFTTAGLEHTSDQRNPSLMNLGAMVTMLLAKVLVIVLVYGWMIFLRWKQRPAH

Compared with Aggrecan (Rattus norvegicus), NP_071526, PILRb (Mus musculus), Q2YSF2 is lower in “glycan array binding signal (z-score)” value: -0.123 for the first, -0.245 for the second.

With C3b (Homo sapiens), P01024 the “glycan array binding signal (z-score)” value was 0.194.
